# Measured values: PubChem BioAssay
# Values joined by “and” are separate entries in the source; they are usually repeats but may differ in a detail not shown here. Equal values may be shown once. Inconclusive results are not listed. Active and inactive are the calls of the source. Unless noted, no stated cut-off is given here; in the data, active means inhibition above about 80%; inactive means the rest. Where a SMILES comes first, the peptide text is derived from it. [ ]: non-standard residue; d: D form. The star is where a group is joined. Sta = CC(C)C[C@H](N)[C@@H](O)CC(=O)O; Isovaleryl = CC(C)CC(=O)*
# Columns and labels:
# [1] = LFS_MB_1R medulloblastoma cell growth inhibition, synergistic combos for chromothripsis tumors, cisplatin or BGB combos (AID 1671452); conditions: LFS_MB_1R medulloblastoma cells, stronger effect = higher value;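 further: cells exposed for 96 hours before readout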
# [2] = CRL2098 osteosarcoma cell growth inhibition, synergistic combos for chromothripsis tumors, BGB or cisplatin IC20 combos (AID 1671454); conditions: CRL2098 osteosarcoma cells, drug combinations, stronger effect = higher value;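 further: cells exposed for 96 h before readout; 0% = vehicle DMSO and 100% = killing by high DMSO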
# [3] = HD-MB03 medulloblastoma cell growth inhibition, synergistic combos for chromothripsis tumors, BGB or cisplatin IC20 combos (AID 1671455; in the data active means inhibition above about 83%;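 further: 0% = vehicle DMSO and 100% = high DMSO as cytotoxic control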); conditions: HD-MB03 medulloblastoma cells, stronger effect = higher value
# [4] = UWB1.289 ovarian carcinoma cell growth inhibition, synergistic combos for chromothripsis tumors, BGB or cisplatin combos (AID 1671456); conditions: UWB1.289 ovarian carcinoma cells, stronger effect = higher value;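 further: cells exposed to compound for four days; 0% = vehicle DMSO and 100% = killing by high DMSO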
# [5] = LFS_MB_2R medulloblastoma cell growth inhibition, synergistic combos for chromothripsis tumors, cisplatin combos (AID 1671457); conditions: LFS_MB_2R medulloblastoma cells, stronger effect = higher value;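 further: cells exposed to compound for four days before readout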
# [6] = UWB1.289_BRCA1 ovarian cancer growth, cell-based, BGB or cisplatin combinations (AID 1671459); conditions: UWB1.289 BRCA1 ovarian carcinoma, drug combinations, stronger effect = higher value
# [7] = human astrocyte viability loss, single and combined drugs, cytotoxicity control for chromothriptic childhood tumor combination screen, cell-based, BGB or cisplatin IC20 combos (AID 1671460); conditions: Human astrocytes, drug combinations, stronger effect = higher value;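 further: cells exposed to compounds for 96 hours before viability readout; 0% = vehicle and 100% = killing control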
# [8] = target: ATP-dependent translocase ABCB1 (Homo sapiens) (UniProt P08183); test: MDR1 (ABCB1) efflux transporter inhibition, cell-based (AID 377; in the data active means fluorescence slope change above about 50%); conditions: MDR1-expressing cells, fluorescent substrate accumulation slope; stronger effect = higher value; concentration not given here
# Chain of ATP-dependent translocase ABCB1 (Homo sapiens) (P08183 whole entry, looked up): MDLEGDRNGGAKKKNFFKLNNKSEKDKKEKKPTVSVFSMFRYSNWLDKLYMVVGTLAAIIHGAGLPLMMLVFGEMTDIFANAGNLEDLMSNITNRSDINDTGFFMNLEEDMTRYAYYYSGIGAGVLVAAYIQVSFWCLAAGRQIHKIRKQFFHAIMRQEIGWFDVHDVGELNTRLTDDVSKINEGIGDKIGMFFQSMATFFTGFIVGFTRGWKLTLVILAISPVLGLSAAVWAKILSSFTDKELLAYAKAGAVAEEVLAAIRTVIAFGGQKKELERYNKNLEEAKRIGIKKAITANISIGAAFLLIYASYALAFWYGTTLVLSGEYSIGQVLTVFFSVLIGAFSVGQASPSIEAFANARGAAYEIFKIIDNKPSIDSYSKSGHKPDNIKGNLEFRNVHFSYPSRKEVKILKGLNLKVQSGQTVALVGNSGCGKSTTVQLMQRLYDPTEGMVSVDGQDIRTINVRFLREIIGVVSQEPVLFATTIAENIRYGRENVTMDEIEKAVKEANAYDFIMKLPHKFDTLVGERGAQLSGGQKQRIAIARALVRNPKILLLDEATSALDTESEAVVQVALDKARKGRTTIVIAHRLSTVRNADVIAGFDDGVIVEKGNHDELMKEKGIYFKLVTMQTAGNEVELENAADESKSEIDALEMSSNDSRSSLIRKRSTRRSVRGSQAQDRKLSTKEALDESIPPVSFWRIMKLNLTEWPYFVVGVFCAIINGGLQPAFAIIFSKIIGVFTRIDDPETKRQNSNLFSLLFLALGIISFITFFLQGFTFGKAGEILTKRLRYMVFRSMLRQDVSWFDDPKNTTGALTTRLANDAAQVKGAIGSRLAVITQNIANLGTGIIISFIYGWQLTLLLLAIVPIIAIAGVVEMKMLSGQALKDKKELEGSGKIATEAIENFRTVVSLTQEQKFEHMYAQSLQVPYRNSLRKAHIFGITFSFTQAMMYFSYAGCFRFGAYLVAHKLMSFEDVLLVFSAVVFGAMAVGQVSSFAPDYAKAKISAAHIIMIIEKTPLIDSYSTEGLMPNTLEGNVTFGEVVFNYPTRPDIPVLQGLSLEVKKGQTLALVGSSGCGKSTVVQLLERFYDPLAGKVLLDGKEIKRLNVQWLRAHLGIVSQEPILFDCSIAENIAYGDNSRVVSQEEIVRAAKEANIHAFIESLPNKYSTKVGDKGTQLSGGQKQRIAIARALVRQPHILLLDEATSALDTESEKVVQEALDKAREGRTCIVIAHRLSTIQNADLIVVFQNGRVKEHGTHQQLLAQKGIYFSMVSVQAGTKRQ
# [9] = Cy5 fluorescence interference with SSB-bound oligo, artefact control for HCV NS3 helicase inhibitor project, biochemical, NIH Clinical Collection, E. coli SSB (AID 743268; call rule not given here)
# [10] = tested on: Hepatitis C virus NS3 helicase; test: HCV NS3 helicase inhibitors, primary screen, biochemical, fluorescence polarization, NIH Clinical Collection (AID 743270; call rule not given here); conditions: NS3 helicase binding to Cy5-dT15 DNA, stronger effect = higher value, concentration not given here
# [11] = target: Single-stranded DNA-binding protein (Escherichia coli (strain K12)) (UniProt P0AGE0); test: E. coli SSB displacement from DNA, counter-screen for HCV NS3 helicase inhibitor project, biochemical, fluorescence polarization, NIH Clinical Collection (AID 743271; in the data active means inhibition above about 28%); conditions: stronger effect = higher value, concentration not given here
# [12] = inhibitors of Cryptococcus chitosan production, flow cytometry, Cibacron Brilliant Red staining (AID 1347148; call rule not given here;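 further: compound exposure lasted three days at 37 degrees C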); conditions: Cryptococcus neoformans chitosan, stronger effect = lower value; at 10 µM unless noted
# [13] = measured here: combination with BGB IC40, at 0.05 µM
# [14] = measured here: combination with cisplatin, at 0.5 µM
# [15] = measured here: combination with cisplatin, at 5 µM
# [16] = measured here: combination with BGB at IC20, at 0.5 µM
# [17] = measured here: combination with cisplatin at IC20, at 0.5 µM
# [18] = measured here: combo with BGB at IC20, at 0.5 µM
# [19] = measured here: combo with cisplatin at IC20, at 0.5 µM
# [20] = measured here: inhibition with BGB combination, at 0.05 µM
# [21] = measured here: inhibition with cisplatin combination, at 0.05 µM
# [22] = BGB combination, concentration series, at 5 µM
# [23] = cisplatin combination, concentration series, at 5 µM
# [24] = measured here: combo with BGB IC20, at 0.5 µM
# [25] = measured here: combo with cisplatin IC20, at 0.5 µM
structure (smiles),measurement,setting,value
Nc1ncn([C@H]2C[C@H](O)[C@@H](CO)O2)c(=O)n1,inhibition,[1]; at 0.5 µM,-7.33% (inactive)
same,inhibition,[1]; [13],-12.1%
same,inhibition,[1]; [14],-1.56%
same,inhibition,[1]; [15],-10.1%
same,inhibition,[2]; at 0.5 µM,-25.9% (inactive)
same,inhibition,[2]; [16],-12.6%
same,inhibition,[2]; [17],-67.9%
same,inhibition,[3]; at 0.5 µM,30.9% (inactive)
same,inhibition,[3]; [18],47.3%
same,inhibition,[3]; [19],31.6%
same,inhibition,[4]; at 0.5 µM,16.5% (inactive)
same,inhibition,[4]; [20],5.24%
same,inhibition,[4]; [21],-1.44%
same,inhibition,[5]; at 0.5 µM,-4.56% (inactive)
same,inhibition,[5]; [14],-4.46%
same,inhibition,[5]; [15],0.176%
same,inhibition,[6]; [22],32.1%
same,inhibition,[6]; at 0.5 µM,25% (inactive)
same,inhibition,[6]; [23],40.5%
same,inhibition,[7]; at 0.5 µM,26.9% (inactive)
same,inhibition,[7]; [24],27.2%
same,inhibition,[7]; [25],20.4%
C[C@@H](CN1CC(=O)NC(=O)C1)N1CC(=O)NC(=O)C1,inhibition,[1]; at 0.5 µM,-13.2% (inactive)
same,inhibition,[1]; [13],-25.5%
same,inhibition,[1]; [14],-32.2%
same,inhibition,[1]; [15],-35.9%
same,inhibition,[2]; at 0.5 µM,-49.6% (inactive)
same,inhibition,[2]; [16],-22.2%
same,inhibition,[2]; [17],-110%
same,inhibition,[3]; at 0.5 µM,-16.4% (inactive)
same,inhibition,[3]; [18],-23.7%
same,inhibition,[3]; [19],-12.8%
same,inhibition,[4]; at 0.5 µM,-10.9% (inactive)
same,inhibition,[4]; [20],-2.15%
same,inhibition,[4]; [21],-21.4%
same,inhibition,[5]; at 0.5 µM,-10.5% (inactive)
same,inhibition,[5]; [14],-11.4%
same,inhibition,[5]; [15],-5.98%
same,inhibition,[6]; [22],-10.8%
same,inhibition,[6]; at 0.5 µM,-7.98% (inactive)
same,inhibition,[6]; [23],-4.24%
same,inhibition,[7]; at 0.5 µM,0.89% (inactive)
same,inhibition,[7]; [24],-5.32%
same,inhibition,[7]; [25],12.3%
CN(C)C/C=C(/c1ccc(Br)cc1)c1cccnc1,fluorescence slope change,[8],159% (active)
CC#C[C@]1(O)CC[C@H]2[C@@H]3CCC4=CC(=O)CCC4=C3[C@@H](c3ccc(N(C)C)cc3)C[C@@]21C,fluorescence slope change,[8],142% (active)
same,fluorescence ratio,[9],0.97 (inactive)
same,inhibition,[10],2.4% (inactive)
same,inhibition,[11],-1.18% (inactive)
FC(F)(F)c1ccccc1-n1ccnc1,fold fluorescence,[12],8.97 [at 235.7 µM] (inactive)
CCCCCOC(=O)Nc1nc(=O)n([C@@H]2O[C@H](C)[C@@H](O)[C@H]2O)cc1F,inhibition,[1]; at 0.5 µM,-36.3% (inactive) and -17.9% (inactive)
same,inhibition,[1]; [13],-77.2% and -11.6%
same,inhibition,[1]; [14],-36.7% and -43%
same,inhibition,[1]; [15],-42.5% and -67.7%
same,inhibition,[2]; at 0.5 µM,-110% (inactive) and -37.4% (inactive)
same,inhibition,[2]; [16],-124% and -32.3%
same,inhibition,[2]; [17],-103% and -72.6%
same,inhibition,[3]; at 0.5 µM,-17.2% (inactive) and -2.76% (inactive)
same,inhibition,[3]; [18],-8.55% and -7.81%
same,inhibition,[3]; [19],-34.6% and 2.4%
same,inhibition,[4]; at 0.5 µM,-11.5% (inactive) and 9.77% (inactive)
same,inhibition,[4]; [20],-37.1% and -7.89%
same,inhibition,[4]; [21],-5.98% and 11.7%
same,inhibition,[5]; at 0.5 µM,-21.1% (inactive) and -14.8% (inactive)
same,inhibition,[5]; [14],-19.7% and -16.3%
same,inhibition,[5]; [15],-95.1% and -10.2%
same,inhibition,[6]; [22],-26.2% and 5.45%
same,inhibition,[6]; at 0.5 µM,-11.8% (inactive) and 4.86% (inactive)
same,inhibition,[6]; [23],-6.41% and 4.95%
same,inhibition,[7]; at 0.5 µM,-8.94% (inactive) and 6.03% (inactive)
same,inhibition,[7]; [24],-11% and -1.61%
same,inhibition,[7]; [25],-23.1% and 9.49%
NS(=O)(=O)c1cc(Cl)c(Cl)c(S(N)(=O)=O)c1,fluorescence slope change,[8],82.9% (active)
CC(C)CC(=O)N[C@H](C(=O)N[C@H](C(=O)N[C@@H](CC(C)C)[C@@H](O)CC(=O)N[C@@H](C)C(=O)N[C@@H](CC(C)C)[C@@H](O)CC(=O)O)C(C)C)C(C)C (Isovaleryl-VV[Sta]A[Sta]-OH),fold fluorescence,[12],4.93 [at 72.9 µM] (inactive)
CCCCCCCCCCCCCCCC(=O)NCCO,fold fluorescence,[12],4.46 (inactive)
